# Source: PubChem BioAssay
# HTR2A ag: mouse HTR2A agonism via beta-arrestin recruitment; CHO-K1 mHTR2A beta-arrestin complementation, luminescence; percent of 30 µM serotonin response; 360,000 compounds, 0.66% hits; activation, % at 7.6 µM; AID 624169;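 active means activation above a run cutoff, the mean activation of all tested compounds plus 3 SD, cut at about 14% in these data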;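 further: 0% = plate median of compound wells and 100% = 30 µM serotonin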
# MOR-DOR ag: OPRM1-OPRD1 heterodimerization agonism; activation, % at 9.3 µM; P35372+P41143; 340,000 compounds, 0.3% hits; cells, luminescence; AID 504326; in the data active means activation above about 18%;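 further: 0% = vehicle-treated cells and 100% = reference agonist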
# Target sequence (P35372 whole entry, looked up): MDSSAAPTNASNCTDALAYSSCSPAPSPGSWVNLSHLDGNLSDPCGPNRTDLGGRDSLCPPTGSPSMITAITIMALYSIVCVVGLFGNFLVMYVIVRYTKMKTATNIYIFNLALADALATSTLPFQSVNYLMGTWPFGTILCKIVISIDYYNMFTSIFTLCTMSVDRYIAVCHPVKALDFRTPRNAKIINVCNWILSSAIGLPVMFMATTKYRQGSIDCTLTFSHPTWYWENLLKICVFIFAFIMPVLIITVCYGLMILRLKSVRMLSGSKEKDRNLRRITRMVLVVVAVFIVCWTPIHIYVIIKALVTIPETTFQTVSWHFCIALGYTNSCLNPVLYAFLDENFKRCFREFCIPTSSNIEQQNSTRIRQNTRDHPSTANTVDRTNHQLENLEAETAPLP
# Target sequence (P41143 whole entry, looked up): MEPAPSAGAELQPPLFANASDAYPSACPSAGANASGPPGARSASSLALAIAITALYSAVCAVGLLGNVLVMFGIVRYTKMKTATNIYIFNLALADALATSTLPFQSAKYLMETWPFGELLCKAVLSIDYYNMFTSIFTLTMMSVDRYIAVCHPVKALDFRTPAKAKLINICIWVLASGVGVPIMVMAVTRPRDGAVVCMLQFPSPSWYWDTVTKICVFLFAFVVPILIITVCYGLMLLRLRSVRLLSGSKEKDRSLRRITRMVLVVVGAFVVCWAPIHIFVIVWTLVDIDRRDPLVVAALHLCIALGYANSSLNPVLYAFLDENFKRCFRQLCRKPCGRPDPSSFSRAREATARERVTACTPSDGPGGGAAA
# HTR5A inv ctr: counter-screen for OPRM1-OPRD1 inverse agonists: human HTR5A inverse agonism | P47898 | HTR5A cell line, luminescence | inhibition, % at 9.3 µM | 340,000 compounds, 0.083% hits | AID 504634; in the data active means inhibition mostly above about 23%, no sharp cut-off; inactive means mostly below about 18%;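 further: 0% = cells with DMSO and 100% = no-cell wells with DMSO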
# HTR5A ag ctr: HTR5A agonism, opioid heterodimer counter-screen. activation, % at 9.3 µM. AID 504692. 340,000 compounds, 0.61% hits. HTR5A agonist assay, luminescence, cell-based. P47898; in the data active means activation mostly above about 9.5%, no sharp cut-off; inactive means mostly below about 7.6%;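 further: 0% = cells with vehicle only and 100% = reference agonist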
# OPRM1-OPRD1 inv: inverse agonist of human OPRM1-OPRD1 heterodimerization. inhibition, % at 9.3 µM. 340,000 compounds, 0.21% hits. cell-based MOR-DOR heterodimer luminescence, inverse agonism. AID 504357; in the data active means inhibition above about 22%, passing the limit was not always enough;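 further: 0% = cells with DMSO and 100% = wells without cells with DMSO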
# MOR-DOR inv conf: confirmation of human OPRM1-OPRD1 heterodimerization inverse agonists; AID 504900; shares compounds with OPRM1-OPRD1 inv; cells expressing OPRM1/OPRD1 heterodimer, luminescence; 580 compounds, 20% hits; inhibition, % at 9.3 µM; in the data active means inhibition above about 32%;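 further: 0% = cells with DMSO and 100% = wells lacking cells with DMSO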
# HTR5A inv ctr2: counter-screen for OPRM1-OPRD1 inverse agonists: human HTR5A inverse agonism; shares compounds with OPRM1-OPRD1 inv; HTR5A-expressing cells, luminescence; inhibition, % at 9.3 µM; 580 tested, under 10 active; AID 504914; call rule not given here;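 further: 0% = cells with DMSO and 100% = no-cell wells with DMSO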
# Starred values were filed as active, the others as inactive; · = no result given. Sampled rows, rich in hits. Any-hit rate of the full collection: about 1.6%.
SMILES,HTR2A ag,MOR-DOR ag,HTR5A inv ctr,HTR5A ag ctr,OPRM1-OPRD1 inv,MOR-DOR inv conf,HTR5A inv ctr2
C[n+]1c2n(c3ccccc31)N=C(c1cc(C(C)(C)C)c(O)c(C(C)(C)C)c1)CS2,-1,-6,19,-1,32*,51*,16
O=C1Nc2ccccc2C1=Nc1ccccc1-c1ccccc1,-3,-14,28,-7,62*,-219,-20
FC(F)(F)c1cnc(NNC(=S)Nc2cccnc2)c(Cl)c1,-9,-12,29,-7,66*,45*,42
O=C(N/N=C/c1cccc2cccnc12)c1ccccc1O,-9,-7,18,-5,36*,7,-3
CN1C(=O)C(O)(C2COC(C)(C)CC2=O)c2ccccc21 (stereo not drawn),1,-8,5,-2,32*,10,-1
N#C/C(=C\c1ccncc1)c1nc2ccccc2c(=O)[nH]1,2,-6,7,-2,33*,-14,17
Cc1ccc(C(C)NC(=S)NC2CCCCC2)c(C)c1 (stereo not drawn),3,5,-15,6,-20,·,·
CCOC(=O)C1(Cc2ccc(Cl)cc2)CCN(C(C)Cc2ccc(O)c(OC)c2)CC1 (stereo not drawn),-6,-1,26,-7,5,·,·
COc1cc(/C=N/NC(=O)CNC(=O)c2ccco2)ccc1O,-2,-4,-5,2,20,·,·
Fc1ccc(NC(=S)Nc2nccs2)cc1,-1,-6,11,-3,29*,-8,9
CCOc1ccc(N=C2C(=O)N(CN3CCOCC3)c3ccccc32)cc1,0,-16,16,-5,67*,49*,-9
Fc1cc(Br)ccc1COc1ccc(-c2nnco2)cc1,-3,-3,-4,2,16,·,·
C=CCNC(=O)c1onc(CSc2ccc(F)cc2)c1C(=O)O,-1,-4,-11,4,20,·,·
CC(=O)c1cccc2c(O)c(C3=Nc4ccccc4C3=O)[nH]c12,0,-7,14,2,36*,-428,-11
O=C1C(=O)N(CCCc2ccccc2)c2ccccc21,-2,-9,5,-3,43*,90*,2
Cc1cc(C)nc(NNS(=O)(=O)c2c(F)cc(F)cc2Br)n1,11,-8,-7,3,31*,-93,-37
Cc1ccc(C(=O)COC(=O)CCC(=O)Nc2ccccc2Cl)cc1[N+](=O)[O-],-1,-9,6,-2,45*,-9,-25
COC(=O)c1ccc(/C=N/NC(=O)CC(=O)NC2CCCCC2)cc1,1,-5,7,1,25,·,·
Cc1c(OCC(=O)NCc2cccnc2)ccc2c3c(c(=O)oc12)CCC3,-3,-4,13,2,22,·,·
Cc1cc(C)nc(N2CCCC(C(=O)Nc3ccc(F)cc3)C2)n1 (stereo not drawn),0,-2,11,-4,11,·,·
O=C(CN1C(=O)c2ccccc2C1=O)NCC(=O)OCC(=O)c1cccc([N+](=O)[O-])c1,-2,-15,1,-1,73*,45*,14
COc1cc2c(cc1OC)CN(S(=O)(=O)c1ccccc1F)CC2,-7,-3,4,-1,12,·,·
Cc1c2ccccc2nc2ccccc12,-3,0,1,0,1,·,·
Cc1ccc(C)c(S(=O)(=O)NC2CCSC2=O)c1 (stereo not drawn),-2,-1,-25,1,9,·,·
Cc1ccc(CN(C)c2ccc(S(=O)(=O)N3CCCC3)cn2)cc1,-3,2,6,-2,-8,·,·
C=CCNC(=S)NCCCCC1NC(=S)N(CC=C)C1=O (stereo not drawn),-2,-3,22,0,25*,7,-4
Cc1ccccc1NC(=O)c1cn(-c2ccccc2)nc1-c1ccccc1,11,5,10,-3,-38,·,·
Cc1cc(Br)ccc1N=C1C(=O)Nc2ccccc21,7,-10,15,-4,50*,14,8
COc1ccccc1N(/N=C1\Sc2ccccc2C1=O)C(C)=O,-3,-15,17,-9,75*,-18,-6
O=C(CC1(O)C(=O)Nc2ccccc21)c1cccc(Br)c1 (stereo not drawn),0,-6,13,-4,33*,15,11
